Among the data in PubChem BioAssay (NCI) are growth values, retold here.

About 83,000 compounds went through this panel and 20% of them were active in at least one assay; those are over-represented in the sample as a whole.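 Treatment: one concentration, 48 hours, 96-well format. Scoring: percent growth, with anything below 10 considered active.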 Unmarked numbers belong to inactive results. Activity calls are given as the source filed them.

Some test systems named below: SR leukemia; RPMI-8226 leukemia; OVCAR-5 ovarian; OVCAR-4 ovarian; SK-OV-3 ovarian; IGROV1 ovarian; OVCAR-3 ovarian; NCI/ADR-RES ovarian; T-47D breast; BT-549 breast; MDA-MB-435 melanoma; SW-620 colon; MCF7 breast; HCT-116 colon; KM12 colon; HS 578T breast; HCC-2998 colon; OVCAR-8 ovarian.
What all share (test): NCI-60 one-dose screen, 48 h (100 = growth as untreated, 0 = no growth, -100 = all killed)
What all share (conditions): 10 µM unless noted

`COc1cc(C(=O)/C=C/c2cc(-c3ccc4c(c3)OCO4)n[nH]2)cc(OC)c1OC`: the growth is -25.3% (active) with SR leukemia; -42.4% (active) with RPMI-8226 leukemia; 57.6% with OVCAR-5 ovarian; 27.7% in the assay on OVCAR-4 ovarian; 60.8% with SK-OV-3 ovarian; 64.8% in the assay with IGROV1 ovarian. Besides, the growth with OVCAR-3 ovarian is -17.8% (active); in the assay with NCI/ADR-RES ovarian, -13.5% (active); in the assay on T-47D breast, 19.7%; with BT-549 breast, -11.2% (active); in the assay with MDA-MB-435 melanoma, 40%; in the assay with SW-620 colon, -15.1% (active). In addition, the figures for the growth in the assay on MCF7 breast, in the assay with HCT-116 colon and in the assay on KM12 colon were 6.06% (active), 6.54% (active) and 1.81% (active), respectively.
For `CCc1ccc(-c2ccc(Nc3ccccc3)nn2)cc1S(N)(=O)=O`, the growth in the assay with SR leukemia was 9.58% (active); with RPMI-8226 leukemia, 27.8%; in the assay with OVCAR-5 ovarian it was 93%; in the assay with OVCAR-4 ovarian, 87.1%; with SK-OV-3 ovarian, 96.8%; with IGROV1 ovarian it was 106%. The growth in the assay on OVCAR-3 ovarian is 63.8%; in the assay with HS 578T breast, 84.1%; in the assay on NCI/ADR-RES ovarian, 85.6%; in the assay with T-47D breast it was 53.3%; with BT-549 breast, 83.3%; in the assay with MDA-MB-435 melanoma, 36.1%. The growth was 54.1% in the assay on SW-620 colon; 84.3% in the assay on MCF7 breast; 72.6% with HCT-116 colon; 85.4% with HCC-2998 colon; 40.6% in the assay on KM12 colon.
As for `COC(=O)[C@@H]1[C@H]2C[C@H]3c4[nH]c5cc(OC)ccc5c4CCN3C[C@@H]2C[C@H](OC(=O)/C=C/c2ccnc(OC)c2)[C@H]1OC`, the growth is 73.1% in the assay on SR leukemia; 69.6% with RPMI-8226 leukemia; 88.4% with OVCAR-8 ovarian; 102% with OVCAR-5 ovarian; 96% with SK-OV-3 ovarian; 83.2% in the assay on IGROV1 ovarian. Further, the growth is 90.3% with OVCAR-3 ovarian; 90.9% in the assay with HS 578T breast; 81.6% in the assay on NCI/ADR-RES ovarian; 67.1% in the assay with T-47D breast; 97.5% in the assay on MDA-MB-435 melanoma; 72.6% in the assay with MCF7 breast. Moreover, the growth is 73.4% in the assay with HCT-116 colon, 105% with HCC-2998 colon and 98.8% in the assay with KM12 colon.
As to `NC(=O)NCC1CCCCC1`, the growth in the assay with SR leukemia was 99.4%; in the assay on RPMI-8226 leukemia, 108%; in the assay on OVCAR-8 ovarian, 114%; with OVCAR-4 ovarian, 102%; in the assay on SK-OV-3 ovarian it was 109%; in the assay on IGROV1 ovarian, 101%. Also, the growth with OVCAR-3 ovarian is 109%; in the assay with HS 578T breast, 112%; with NCI/ADR-RES ovarian it was 95.1%; with T-47D breast it was 97.7%; in the assay with BT-549 breast, 104%; in the assay on MDA-MB-435 melanoma, 102%. The growth in the assay on SW-620 colon is 108%; with MCF7 breast it was 90.6%; in the assay with HCT-116 colon, 106%; with HCC-2998 colon, 95.5%; in the assay with KM12 colon it was 102%.
As for `COc1ccc2c(c1)C/C(=C\c1cc(-c3ccc4c(c3)OCO4)n[nH]1)C2=O`, the growth in the assay with SR leukemia was 73.7%; in the assay with RPMI-8226 leukemia, 45.8%; with OVCAR-5 ovarian, 98.3%; in the assay with OVCAR-4 ovarian it was 90.9%; in the assay with SK-OV-3 ovarian, 95.6%; in the assay with IGROV1 ovarian, 99.1%. The growth in the assay on OVCAR-3 ovarian was 71.3%; in the assay with HS 578T breast it was 99.4%; in the assay with NCI/ADR-RES ovarian, 109%; in the assay with T-47D breast, 23%; in the assay on BT-549 breast, 93.9%; in the assay with MDA-MB-435 melanoma, 93%. In addition, the growth in the assay with SW-620 colon is 96.6%; in the assay on MCF7 breast, 34.8%; in the assay with HCT-116 colon it was 93.3%; in the assay with HCC-2998 colon, 105%; with KM12 colon it was 85.7%.
On to `COc1ccc(-c2nc3ccccn3c2-c2nc3ccc(Cl)cc3[nH]2)cc1`, for which the growth in the assay on SR leukemia is 70.3%; in the assay with RPMI-8226 leukemia, 43.7%; with OVCAR-5 ovarian, 102%; in the assay on OVCAR-4 ovarian it was 86%; in the assay with SK-OV-3 ovarian, 107%; in the assay on IGROV1 ovarian, 102%. The growth with OVCAR-3 ovarian is 73.9%; in the assay on HS 578T breast it was 93.6%; with NCI/ADR-RES ovarian it was 90.3%; with T-47D breast, 75%; in the assay with BT-549 breast, 94.4%; in the assay on MDA-MB-435 melanoma, 86.9%. Besides, the growth is 88.4% in the assay on SW-620 colon; 79.6% with MCF7 breast; 93.5% with HCT-116 colon; 97.6% with HCC-2998 colon; 86.4% in the assay on KM12 colon.
Consider `O=C1CNCCN1`, for which the growth in the assay on SR leukemia was 102%; in the assay with RPMI-8226 leukemia it was 98.9%; with OVCAR-8 ovarian, 103%; with OVCAR-4 ovarian it was 108%; with SK-OV-3 ovarian, 112%; with IGROV1 ovarian it was 99.7%. In addition, the growth in the assay on OVCAR-3 ovarian was 109%; in the assay with HS 578T breast, 100%; in the assay on NCI/ADR-RES ovarian, 106%; in the assay with T-47D breast, 110%; in the assay on MDA-MB-435 melanoma, 107%; in the assay with SW-620 colon, 104%. The growth with MCF7 breast is 89.3%; in the assay on HCT-116 colon, 101%; in the assay with HCC-2998 colon, 111%; with KM12 colon it was 110%.
With `OCC(CO)(CCl)CCl`, the growth in the assay with SR leukemia is 95.6%; in the assay on OVCAR-8 ovarian, 101%; with OVCAR-5 ovarian, 98.1%; with OVCAR-4 ovarian, 109%; in the assay on SK-OV-3 ovarian it was 88.5%; in the assay with IGROV1 ovarian, 109%. Further, the growth was 105% with OVCAR-3 ovarian; 105% in the assay on HS 578T breast; 99% in the assay on NCI/ADR-RES ovarian; 94.2% in the assay on T-47D breast; 95.6% in the assay on BT-549 breast; 105% in the assay on MDA-MB-435 melanoma. The growth was 101% with SW-620 colon; 94.2% with MCF7 breast; 78.6% with HCT-116 colon; 101% with HCC-2998 colon; 99.9% in the assay with KM12 colon.
For `COc1ccc2nc(-c3c(-c4ccccc4)nc4ncccn34)[nH]c2c1`, the growth with SR leukemia was 90.3%; in the assay on RPMI-8226 leukemia, 88%; with OVCAR-5 ovarian, 97.9%; with OVCAR-4 ovarian, 93.2%; in the assay on SK-OV-3 ovarian, 109%; with IGROV1 ovarian, 111%. Also, the growth was 108% in the assay with OVCAR-3 ovarian; 108% in the assay with NCI/ADR-RES ovarian; 82.1% with T-47D breast; 104% with MDA-MB-435 melanoma; 108% in the assay with SW-620 colon; 96.6% in the assay with MCF7 breast. Further, the growth in the assay with HCT-116 colon is 97.1%; with HCC-2998 colon it was 101%; in the assay with KM12 colon it was 111%.
